High-throughput results: PubChem BioAssay, National Center for Advancing Translational Sciences (NCATS)
KB-V1 cytotox = KB-V1 MDR subline cytotoxicity; Potency, µM (series often up to 46.1 µM), actives largely listed as cytotoxic; 3.4% of 400,000 active; KB-V1 MDR cells viability, CellTiter-Glo, 72 h; also: % is scaled to controls: 0 for no effect and ±100 for the full control effect; nearly all actives have a fitted effect of over 60% in size
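KB-V1 MDR subline cells in DMEM (phenol-red free, 10% FBS) exposed to compounds in qHTS concentration series for 72 h at 37 degrees C. Viability read by CellTiter-Glo luminescence; concentration-effect curves fitted after normalization and correction.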
KB-3-1 tox = kills parental KB-3-1 adenocarcinoma cells; 1.4% of 400,000 active; Potency, µM (top dose mostly 46.1 µM), hits mostly cytotoxic; AID 1347075; KB-3-1 viability, CellTiter-Glo ATP luminescence, 72 h; also: % is scaled to controls: 0 for no effect and ±100 for the full control effect; nearly all actives have a fitted effect of over 60% in size
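Parental KB-3-1 viability, qHTS format: 72 h compound exposure, 37 °C; CellTiter-Glo; media-only wells and DMSO plates as controls; concentration-effect fits on corrected data.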
SW480 rereplic = DNA re-replication induction in SW480 cells. SW480 DNA re-replication, Hoechst DNA content imaging, 48 h. Potency, µM (series often up to 46.1 µM), without a hit: top-dose re-replication activation, most hits filed as activators. 1.8% of 340,000 active. AID 624297; also: % of control where 0% means no effect; nearly all actives have a fitted effect of over 55% in size
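Compounds, transferred as 23 nL by pin tool, were incubated with cells for 48 hr; DNA content per nucleus was then quantified by Hoechst staining and fluorescence plate imaging.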
PINK1 modulator = modulators of PINK1 expression; PINK1 immunofluorescence, high-content cytometry, 24 h; Potency, µM (doses to about 76.6 µM), without a hit: at the top dose activation (PINK1 increase), usual class: activators; 0.2% of 410,000 active; AID 624263; active = well fitted activation curve with a large enough effect; inconclusive = small, poorly fitted or top-dose-only effect; cell line not stated here; also: % of control where 0% means no effect; nearly all actives have a fitted effect of over 65% in size
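PINK1 protein level read as immunofluorescence by microplate cytometer in a fixed, stained stable cell line after 24 h exposure to five compound concentrations, with CCCP as control.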
MCF10A rereplic = inducers of DNA re-replication in MCF 10A breast cells; MCF 10A DNA re-replication, Hoechst nuclear intensity, 48 h; Potency, µM (doses to about 46.1 µM), without a hit: at the highest dose activity, positive = re-replication, most hits filed as activators; 2.9% of 350,000 active; AID 624296; also: % of control where 0% means no effect; nearly all actives have a fitted effect of over 50% in size
Starred values were filed as active, the others as inactive; i = inactive; ? = inconclusive; · = not tested or not shown; [ ] = remark or other dose. In the library only some 6.7% were active in any assay of this set; here they are far more common. Unless noted, calls follow the shape of the dose curve; as a rule, active = well fitted curve in the direction sought with a large enough effect; inconclusive = small, poorly fitted or top-dose-only effect, or another doubt; inactive = no such curve, though single readings can be large; an effect the other way counts as inactive or inconclusive. Potency is read from the fitted curve at half-maximal effect.

SMILES	KB-V1 cytotox	KB-3-1 tox	SW480 rereplic	PINK1 modulator	MCF10A rereplic
COc1ccccc1CNC(=O)C1CCN(S(=O)(=O)c2ccc3c(c2)OCCCO3)CC1	18µM*	i	21%	2%	0%
COC(=O)C1CCN(C(c2ccccc2)c2sc3nc(-c4ccco4)nn3c2O)CC1 (centres undefined)	·	·	·	-1%	·
COc1ccc(S(=O)(=O)NC(=O)C2(C)CCN2C(=O)C2(c3ccccc3)CCCC2)cc1 (centres undefined)	i	i	·	0%	·
O=C(CSc1ncnc2c1oc1ccccc12)Nc1ccc2c(c1)OCCO2	16µM*	i	-2%	15%[38.3 µM]	22%
Cc1cccc(CNc2ccnc(-c3ccccc3Cl)n2)c1	·	·	·	-1%	·
CN1CCN(c2nc3c(=O)[nH]c(N)nc3n2C2OC(CO)C(O)C2O)CC1 (centres undefined)	i	i	·	-1%	·
CC(C)C(=O)NNC(=O)CSc1ncnc2c1cnn2-c1ccccc1Cl	?	i	10%	2%	7%
Cc1c(C(=O)N(Cc2ccccc2Cl)C2CCS(=O)(=O)C2)oc2ccccc12 (centres undefined)	i	i	-1%	1%	18%
Cc1cccc(-n2c(C)nc3cc(C(=O)NCCC4=CCCCC4)ccc32)c1	i	i	·	1%	·
CSCCC(NS(=O)(=O)c1ccc(Cl)cc1)C(=O)OCC(=O)c1c(C)[nH]c2ccccc12 (centres undefined)	15µM*	?	17%	?	12µM*
CCCc1c(-c2cccc(F)c2)ncn1CCc1ccccc1OC	18µM*	?	·	27%	·
Nc1nc2c(-c3ccc(Br)cc3)nnn2c2ccccc12	i	i	10µM*	6%	5.2µM*
Cc1cccnc1NC(=O)Nc1ccccc1	i	i	-6%	3%	-2%
C[C@H](NC(=O)c1nc[nH]c1C(=O)N1CCN(C(=O)OC(C)(C)C)CC1)C(=O)OC(C)(C)C	i	i	-6%	-1%	?
O=C(c1ccc(S(=O)(=O)N2CCCCC2)cc1)N1CCN(Cc2ccc3c(c2)OCO3)CC1	2.6µM*	?	-6%	2%	12%
Cn1c(SCC2CCCO2)nnc1C1CCN(Cc2ccc(-c3cccc(Cl)c3)o2)CC1 (centres undefined)	·	·	·	-1%	·
Cc1csc(B(O)O)c1	i	i	·	0%	·
Cc1c(C#N)c(NC(=O)CCl)n(Cc2ccccc2)c1C	?	10µM*	?	0%	?
Nc1nc(Sc2ccc([N+](=O)[O-])c3nonc23)c2[nH]cnc2n1	?	2.1µM*	?	7%	?
COC(=O)C1=CN(c2ccc(C(C)(C)C)cc2)C(N)=C(C#N)C1c1cccc2ccccc12 (centres undefined)	i	?	·	·	·
CCN(CC)c1ccc(NC(=O)c2ccc(=O)[nH]c2)cc1S(=O)(=O)Nc1ccccc1OC	i	10µM*	?	6%	?
Cc1nc2ccccc2n1CC(O)COc1ccc(Br)cc1 (centres undefined)	13µM*	?	-5%	1%	12%
COc1ccc2nc(NC(=O)c3cccc(OCc4c(C)noc4C)c3)sc2c1	3.7µM*	18µM*	?	0%	19%
Cc1cccc(-c2nn(-c3ccccc3)cc2CNCCO)c1	i	i	·	1%	·
Cc1cc(OCC(=O)OCC(=O)Nc2cc(S(=O)(=O)N3CCOCC3)ccc2Cl)ccc1Cl	i	i	-4%	-1%	-7%
O=C(CN1CCN(c2ccc(O)cc2)CC1)Nc1cc([N+](=O)[O-])ccc1Cl	8.2µM*	i	2%	-3%	-2%
O=C(c1ccncc1)N1CCC2(CCN(Cc3nccs3)CC2)CC1	·	·	·	0%	·
CCOc1ccccc1CNC(=O)CCCN1C(=O)CCn2nc(-c3cccn3C)cc21	i	i	·	3%	·
